# Measurements as given in the supplement of paper PMC6555819.
# How the values were obtained:
# Assay in all cases: PBM binding z-score (relative to random genomic background probes); higher = stronger binding; sequences stand for … in GC…GCGATTGACAGCGTAGAATGAAGG
# [1] = test system: FXR:RXRa (NR concentration 270 nM, RXRa partner concentration 90 nM)
# Method in brief: (§1)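 Custom Agilent 4×180K protein-binding microarrays carried double-stranded probes. Their 34-nt variable regions held direct-repeat seeds, single-nucleotide variants, half-site ablations and random human genomic background sequences. Arrays were incubated 1 h with ligand-free nuclear receptor dimers in PBS pH 7.4, 2% milk, 0.02% Triton X-100, 1 mM DTT, 0.2 mg/mL BSA and 0.4 mg/ml salmon testes DNA. Antibodies against each partner (one per run) detected binding, and scanned fluorescence was regression-normalized. Binding z-scores use random background probes as reference.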
# [2] = test system: LXRa:RXRa (NR concentration 270 nM, RXRa partner concentration 90 nM)
# Method in brief: as §1
# [3] = test system: LXRa homodimer (NR concentration 270 nM)
# Method in brief: as §1
# [4] = test system: LXRb:RXRa (NR concentration 270 nM, RXRa partner concentration 90 nM)
# Method in brief: as §1
# [5] = test system: LXRb homodimer (NR concentration 270 nM)
# Method in brief: as §1
# [6] = test system: PPARa:RXRa (NR concentration 270 nM, RXRa partner concentration 90 nM)
# Method in brief: as §1
# [7] = test system: PPARg:RXRa (NR concentration 180 nM, RXRa partner concentration 90 nM)
# Method in brief: as §1
# [8] = test system: PPARg:RXRa 270nM:90nM, anti-RXR (NR concentration 270 nM, RXRa partner concentration 90 nM)
# Method in brief: as §1
# [9] = test system: PPARg:RXRa 30nM:10nM, anti-RXR (NR concentration 30 nM, RXRa partner concentration 10 nM)
# Method in brief: as §1
# [10] = test system: PPARg:RXRa 90nM:30nM, anti-RXR (NR concentration 90 nM, RXRa partner concentration 30 nM)
# Method in brief: as §1
# [11] = test system: PPARg:RXRa DBDmut IVT, anti-RXR (DBD mutation: RXRa K156A/R161A, NR concentration 270 nM, RXRa partner concentration 90 nM)
# Method in brief: as §1
# [12] = test system: PPARg:RXRa IVT, anti-PPARg (NR concentration 270 nM, RXRa partner concentration 90 nM)
# Method in brief: as §1
# [13] = test system: PPARg DBDmut:RXRa IVT, anti-PPARg (DBD mutation: PPARg1 K132A/R137A, NR concentration 270 nM, RXRa partner concentration 90 nM)
# Method in brief: as §1
# [14] = test system: PPARg DBDmut IVT, anti-PPARg (DBD mutation: PPARg1 K132A/R137A, NR concentration 270 nM)
# Method in brief: as §1
# [15] = test system: PPARg homodimer (NR concentration 180 nM)
# Method in brief: as §1
# [16] = test system: PXR:RXRa (NR concentration 270 nM, RXRa partner concentration 90 nM)
# Method in brief: as §1
# [17] = test system: PXR homodimer (NR concentration 270 nM)
# Method in brief: as §1
# [18] = test system: RARa:RXR (NR concentration 270 nM, RXRa partner concentration 90 nM)
# Method in brief: as §1
# [19] = test system: RARa homodimer (NR concentration 270 nM)
# Method in brief: as §1
# [20] = test system: RARb:RXRa (NR concentration 270 nM, RXRa partner concentration 90 nM)
# Method in brief: as §1
Sequence,PBM binding z-score [1],PBM binding z-score [2],PBM binding z-score [3],PBM binding z-score [4],PBM binding z-score [5],PBM binding z-score [6],PBM binding z-score [7],PBM binding z-score [8],PBM binding z-score [9],PBM binding z-score [10],PBM binding z-score [11],PBM binding z-score [12],PBM binding z-score [13],PBM binding z-score [14],PBM binding z-score [15],PBM binding z-score [16],PBM binding z-score [17],PBM binding z-score [18],PBM binding z-score [19],PBM binding z-score [20]
CCGACTGGGGCAATGTTACCATAACGCACAGCCA,-0.585,-0.725,-0.195,-0.162,-1.01,0.11,1.21,0.645,-0.14,0.223,3.67,2.99,-0.638,-0.759,0.142,-0.771,-0.41,-0.456,0.0364,0.351
CCGACTGGGGCAAGGTTACAATAACGCACAGCCA,0.137,0.576,-0.19,0.492,-1.15,1.94,3,2.86,1.2,2.36,3.2,3.29,-0.578,-1.14,0.441,0.333,-0.113,0.945,0.189,1.38
TCTTGTAGATCGAAGGTTAAGAAAGCCGAAGCCT,0.669,0.667,-0.334,0.511,-0.593,2.25,3.11,5.23,4.1,5.26,1.1,1.32,-0.629,-0.226,0.155,0.143,-0.658,0.948,-0.208,0.667
ATAATGAGGTTACCAAAGATCAGGGAAACGCTTG,1.8,6.12,0.166,3.15,0.596,3.37,3.17,3,1.2,2.35,4.27,3.93,1.55,1.88,0.591,1.51,0.204,1.93,1.22,2.14
CAAACTAGGTCAAGGGCAAAGTCGGTTTGTGCCA,3.97,3.12,0.592,2.17,0.2,5.38,9.21,8.06,6.95,8.38,8.17,8.56,2.21,2.46,3.97,2.25,0.415,2.77,0.377,4.27
AATACAGGGTCAATAGGCCAGAGTAGGTACGAAT,6.54,5.03,0.816,3.72,0.669,5.72,6.47,5.46,2.53,4.61,2.44,4.21,1.55,0.759,2.2,2.69,0.585,3.85,0.911,4.17
TAGCCTAGGTCAGATAGGGCCAGTATACGCTATA,2.49,0.979,-0.0979,0.697,-0.375,1.59,0.726,0.567,-0.0576,0.283,0.509,1.38,0.269,0.324,0.391,1.37,-0.14,0.802,-0.488,3.05
AGTAAAAGTTCATCTAGGTAACGTAAGATATGCT,6.26,5.78,5.21,3.31,1.71,4.42,3.98,3.88,1.55,2.54,0.423,2.83,1.21,1.83,2.75,4.52,3.57,3.39,1.46,4.72
TCTTGTAGATCAACAGGAGGTTAAGAATGATCGA,0.541,0.729,0.072,0.703,-0.4,1.41,0.296,1.52,2.59,2.06,1.72,0.852,0.795,0.577,0.581,0.825,0.00794,0.975,0.614,0.678
CCGACTGGGGCAAGGCTACCATAACGCACAGCCA,-0.0743,-0.335,-0.467,-0.273,-1.05,-0.00984,1.08,0.83,-0.201,0.0921,2.56,2.89,-0.229,-0.37,-0.287,-0.481,-0.488,-0.164,-0.086,0.763
GGCACGAGGGCAAGTTGATAGCAGAGTTTGATGG,0.802,0.399,-0.191,0.444,-0.697,1.23,0.838,0.927,-0.291,0.52,2.14,1.32,-0.405,-1.03,0.282,1.01,0.171,0.665,-0.327,2.59
GCTGCTAGGTCAGGTTGGGCAGCTAACGGGTACG,1.01,0.624,-0.384,0.136,-0.285,0.991,0.332,0.824,-0.181,0.136,2.83,1.93,-0.639,-0.804,0.77,-0.238,-0.455,0.335,-0.329,3.17
ATCTCTAGGTAAGACTCAGTTCAGTGCAGAACGC,0.385,0.334,0.807,0.371,0.594,0.349,0.209,0.0288,0.281,0.195,1.92,1.08,0.985,1.26,1.53,1.14,1.56,0.346,1.16,0.33
